Rows were chosen to be rich in hits. Some 2.4% of all compounds tested hit in one or more screens of this group.
D2 ag-1: agonists of human D2 dopamine receptor (beta-arrestin). DiscoveRx PathHunter D2 beta-arrestin, luminescence, 90 min; 100% = 57 uM dopamine signal. activation, % (test concentration not listed). 0.084% of 360,000 active; in the data active = activation above about 40%; inconclusive = between about 15% and that limit
Target sequence (P14416 whole entry, looked up): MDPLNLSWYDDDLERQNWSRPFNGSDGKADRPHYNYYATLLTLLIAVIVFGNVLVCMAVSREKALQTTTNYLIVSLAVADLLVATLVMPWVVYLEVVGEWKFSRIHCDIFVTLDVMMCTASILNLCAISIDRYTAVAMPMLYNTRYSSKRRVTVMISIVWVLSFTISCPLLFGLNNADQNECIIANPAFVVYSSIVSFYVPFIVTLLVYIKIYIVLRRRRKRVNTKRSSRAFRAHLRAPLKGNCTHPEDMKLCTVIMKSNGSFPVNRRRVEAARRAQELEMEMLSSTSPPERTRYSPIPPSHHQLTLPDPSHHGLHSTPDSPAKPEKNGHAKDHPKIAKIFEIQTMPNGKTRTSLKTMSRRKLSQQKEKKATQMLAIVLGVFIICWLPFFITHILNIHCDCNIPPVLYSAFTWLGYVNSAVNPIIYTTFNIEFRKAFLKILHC
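DiscoveRx PathHunter D2 beta-arrestin cells (2,100/well) attached overnight, then compound-stimulated 90 min at 37 C in HBSS/10 mM HEPES/0.1% Tween-20 buffer; beta-galactosidase complementation read by luminescence after 1 h at ambient temperature. Dopamine 57 uM final (EC100) as control.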
D2 PAM-1: positive allosteric modulators of human D2 dopamine receptor. P14416. DiscoveRx D2 beta-arrestin cells, luminescence, 90 min; 100% = 57 uM dopamine signal. potentiation, % (test concentration not listed). 0.23% of 360,000 active. AID 624464; in the data active = potentiation above about 50%; inconclusive = mostly about 30% to 49%
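D2 cells co-treated with compound plus 50 nM dopamine (EC20) for 90 min at 37 deg C to detect potentiation. Beta-arrestin recruitment was read as enzyme-fragment luminescence after 1 h at ambient temperature. Full response was set by 57 uM dopamine.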
D2 PAM-2: positive allosteric modulators of human D2 dopamine receptor. P14416. HEK293 T-REx D2, calcium flux, EC20 dopamine potentiation. potentiation, % at 10 µM. 0.34% of 340,000 active. AID 485347;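 active = potentiation over 3 SD above the plate norm, cut at about 30% in these data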; note: 0% is about no effect
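Tetracycline-induced Hek293 Trex D2 cells, force-coupled to calcium, loaded with no-wash calcium dye. Compound added with 180 s kinetic read for agonism, then EC20 dopamine and a further 180 s read for potentiation.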
D2 antag: antagonists of human D2 dopamine receptor; HEK293 TREx D2 cells, calcium flux, dopamine EC80; 2% of 340,000 active; inhibition, % at 10 µM; P14416; AID 485344; in the data active = inhibition above about 30%; inactive = below that, where a call was filed; note: 0% is about no effect
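Overnight-induced (tetracycline, 30 C) HEK293 T-REx cells carrying force-coupled D2 receive a no-wash calcium dye, then compound, then EC80 dopamine at 180 s; signals are read kinetically throughout.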
D2 ag-2: activates the human D2 dopamine receptor. HEK293 T-REx D2 cells, calcium flux agonist mode. activation, % at 2 µM. 0.53% of 340,000 active. AID 485358;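 active = activation over 3 SD above normal in the single-dose calcium agonist read, cut at about 30% in these data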; note: 0% is about no effect
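Agonism is scored from calcium flux in a force-coupled, inducible HEK293 cell line expressing D2, read kinetically for 180 s after compound addition against dopamine controls.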
Numbers without * were called inactive; ? = inconclusive; nt = not tested or not shown.

SMILES	D2 ag-1	D2 PAM-1	D2 PAM-2	D2 antag	D2 ag-2
CCN(CC)c1ccc(/C=C(/C#N)c2nc3ccc(C)cc3[nH]2)c(OC(C)C)c1	-6	-17	-7	-2	42*
OCCCN1CCN(CCCOc2ccccc2-c2ccccc2)CC1	-5	-33	-29	53*	0
CCc1cc2c(N[C@@H](Cc3c[nH]c4ccccc34)C(=O)O)ncnc2s1	-2	2	8	21	0
Cc1ccc2[nH]c3c(c2c1)CCCC3=O	-3	-12	3	10	1
O=C(NCCc1ccc(Cl)cc1)c1nc(-c2cccc(F)c2)n2c1CCCCC2	nt	nt	-4	nt	-1
COc1ccc(-n2nc(C(=O)NCC(=O)NCCCN3CCCCCC3)c3ccccc3c2=O)cc1Cl	3	-9	8	1	3
COc1ccccc1N1CCN(C2CCC(C)CC2)CC1 (stereo not given)	-4	-2	-38	11	0
COc1ccc(OC)c(CNC(=O)c2nn(-c3ccc(OC)c(Cl)c3)c(=O)c3c2c2ccccc2n3C)c1	nt	nt	5	nt	-1
Cc1ccc(C)c(N2C(=O)N(Cc3ccccc3C)c3ccccc3S2(=O)=O)c1	nt	nt	4	nt	0
CCN(C(=O)Cc1c(C(=O)O)[nH]c2ccccc12)c1ccc(OC)cc1	2	7	-3	53*	2
CCOc1ccccc1-c1noc(CCCC(=O)Nc2cccc(C(F)(F)F)c2)n1	nt	nt	-17	nt	nt
CCCCOc1ccc(Cc2c(COCC)[nH]c(=S)[nH]c2=O)cc1	-4	-15	-11	35*	1
COc1ccc(C)cc1NC(=O)CN1CCN(S(=O)(=O)c2ccc(Br)cc2)CC1	0	4	2	34*	0
CCN1CCN(C(=O)CN(CC)S(=O)(=O)c2ccc3ccccc3c2)CC1	-3	-29	-8	-1	1
c1ccc(Cn2cc(CNc3ccccc3)nn2)cc1	0	-5	-3	42*	0
COC(=O)CSc1nnc(CNc2ccc(F)cc2)o1	-2	-5	3	11	0
CC(NC(=O)c1cccs1)C(c1cccs1)N1CCN(c2ccccc2)CC1 (stereo not given)	0	-4	55*	7	0
CCOc1ccccc1Nc1sc(C(=O)c2ccc(Cl)cc2)c(N)c1C#N	nt	nt	7	nt	0
CCOC(=O)CCN(c1ccccc1)S(=O)(=O)c1cc(-c2cc(C)no2)ccc1C	nt	nt	0	nt	1
CCOCc1c(C(=O)N2CCN(CC(=O)Nc3ccc(F)cc3)CC2)oc2ccccc12	-4	4	-12	72*	0
CC(NC(=O)CSc1nnc(-c2cccc(S(=O)(=O)N3CCCCC3)c2)o1)C12CC3CC(CC(C3)C1)C2 (stereo not given)	1	58*	12	nt	nt
COc1ccc(CCNC(=O)CCNC(=O)c2ccc(Br)cc2)cc1OC	0	-2	-9	-8	35*
O=[N+]([O-])c1ccc(C2=NN(c3ccccc3)C(c3ccco3)C2)cc1 (stereo not given)	0	-6	3	-3	56*
COc1ccc(OCCCC(=O)Nc2nncs2)cc1	1	-10	39*	4	1
CCn1nnc2cc(C(=O)Nc3ccc(C)c(Cl)c3)ccc21	nt	nt	-4	nt	0
SMILES	D2 ag-1	D2 PAM-1	D2 PAM-2	D2 antag	D2 ag-2
Cc1ccsc1C(=O)C1CCCN(Cc2cc(F)ccc2-n2cccn2)C1 (stereo not given)	-6	-43	-17	34*	2
O=C(Nc1ccc(S(=O)(=O)Nc2ccccn2)cc1)c1cccc([N+](=O)[O-])c1	3	16	-3	39*	0
CCc1[nH]nc2c1C(c1ccc(C)o1)C(C#N)=C(N)O2 (stereo not given)	-2	11	-8	64*	0
Fc1ccccc1-n1ncc2c1ncn1nc(Cc3ccccc3)nc21	nt	nt	-5	nt	-1
CCOc1ccccc1N1C(=O)CC(Sc2ncccc2C(=O)O)C1=O (stereo not given)	-1	5	-11	36*	0
CC(=O)Nc1ccccc1/C=C/c1ccc2c(C)ccc(O)c2n1	3	-9	9	33*	2
COc1cc(C2CC(=O)Oc3c(C(CCN4CCCC(C)C4)c4ccc(N(C)C)cc4)c(OC)cc(OC)c32)cc(OC)c1OC (stereo not given)	1	-24	-18	44*	0
Cc1cccc(CN2CCc3c([nH]c4ccccc34)C2)c1	-6	-11	-23	56*	1
O=C(CN1CCN(S(=O)(=O)c2ccccc2)CC1)NCc1ccccc1	-3	-7	6	3	1
COc1ccc(C)cc1S(=O)(=O)NNc1nc(C)cc(C)n1	-5	-23	nt	nt	nt
O=S(=O)(Nc1nc2ccccc2nc1Nc1ccccc1Br)c1ccccc1	nt	nt	-9	nt	nt
Cn1c(=O)cc(OCCCC(=O)NCCN2CCN(c3ccccc3F)CC2)c2ccccc21	-2	-9	-25	36*	32*
CN1C(=O)C2(C(C#N)=C(N)N(c3cc(Cl)cc(Cl)c3)C3=C2C(=O)CC(C)(C)C3)c2ccccc21 (stereo not given)	1	15	-2	33*	1
Cc1ccc(-c2nnn(CC(=O)NCCc3ccc4c(c3)OCO4)n2)cc1	-1	-2	-1	31*	2
Cc1ccc2c(c1)c1c(c(=O)n(-c3cccc(Cl)c3)c(=O)n1CC(=O)Nc1c(C)cccc1C)n2C	nt	nt	-7	nt	0
Cc1c(Cl)ccc2sc(N3CCN(C(=O)c4ccco4)CC3)nc12	nt	nt	4	nt	0
Cc1ccccc1Cc1c(C)nc2nc(SCC(=O)NCCCN3CCCCC3)nn2c1C	4	-3	15	75*	1
COc1ccc(OC)c(NC(=O)C(C)n2c(=O)c(-c3ccccc3NC(C)=O)nc3ccccc32)c1 (stereo not given)	nt	nt	2	nt	0
Cc1ccc(CCNC(=O)C2CC(=O)N(C3CCCCC3)C2)cc1 (stereo not given)	-2	-7	-5	3	1
COc1ccc(-c2nc3sc(CCNC(=O)c4cc(Cl)ccc4OC)c(C)n3n2)cc1	nt	nt	-1	nt	0
O=C(CN1CCN(S(=O)(=O)c2ccccc2Cl)CC1)NCC1(N2CCOCC2)CCCCC1	-5	-2	4	8	0
COc1ccc(/C=N/NC(=O)COc2cccc3ccccc23)c(C(=O)O)c1OC	0	2	40*	-21	0
CC(C)c1ccc(OCC(=O)Nc2c3c(nn2C(C)(C)C)CS(=O)(=O)C3)cc1	10	57*	13	4	-1
CN(C)CC/C=C1/c2ccccc2CS(=O)(=O)c2ccccc21	3	-3	nt	nt	nt
CC(C)CCNC(=O)Cc1ccccc1[N+](=O)[O-]	-2	-10	33*	-1	0
O=C(C1=C(O)C(=O)N(c2nc3ccc(Cl)cc3s2)C1c1ccco1)c1ccco1 (stereo not given)	1	-3	19	8	-1

Source: PubChem (National Center for Advancing Translational Sciences (NCATS))
